Records with an inconclusive call do not appear. Activity calls are given as the source filed them.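 How the source made its calls, unless noted: active means normalized viability below 100% at a tested concentration; inactive means the rest.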
Assays:
[1] = growth inhibition of DIPG glioma cells, dose response, cell-based, SU-DIPG-XVII, MIPE5.0, CellTiter-Glo, qHTS (AID 1347060; cut-off not given, nearly all actives have AC50 up to about 26 µM;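 on AC50: cells exposed to compound for 48 hours before viability readout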); conditions: SU-DIPG-XVII viability, CellTiter-Glo ATP luminescence
[2] = growth inhibition of DIPG glioma cells, dose response, cell-based, SU-DIPG-IV, MIPE4.0, CellTiter-Glo, qHTS (AID 1347063; cut-off not given, nearly all actives have AC50 up to about 30 µM;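 further: compound exposure lasted 48 hours before the viability readout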); conditions: SU-DIPG-IV viability, CellTiter-Glo ATP luminescence
[3] = viability loss in pontine glioma line – cell-based, SU-DIPG-XXV, MIPE5.0, CellTiter-Glo, qHTS, dose response (AID 1347065; cut-off not given, nearly all actives have AC50 up to about 26 µM;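 further: cells exposed to compound for 48 hours before ATP readout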); conditions: CellTiter-Glo ATP luminescence
[4] = SU-DIPG-VI glioma cell viability, MIPE4.0 library, CellTiter-Glo luminescence, qHTS (AID 1347066; cut-off not given, nearly all actives have AC50 up to about 30 µM;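 further: cells exposed to compound for 48 hours before readout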); conditions: CellTiter-Glo ATP luminescence
[5] = growth inhibition of DIPG glioma cells, dose response, cell-based, SU-DIPG-XIII, MIPE5.0, CellTiter-Glo, qHTS (AID 1347064; cut-off not given, nearly all actives have AC50 up to about 23 µM;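 on AC50: cells exposed to compound for 48 hours before the viability read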); conditions: SU-DIPG-XIII viability, CellTiter-Glo ATP luminescence
[6] = JHH-DIPG-1 glioma cell viability, MIPE5.0 library, CellTiter-Glo luminescence, qHTS (AID 1347067; cut-off not given, nearly all actives have AC50 up to about 26 µM;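 further: cells exposed to compound for 48 hours before readout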); conditions: JHH-DIPG-1 glioma viability, CellTiter-Glo ATP luminescence
[7] = SU-DIPG-XXV glioma cell viability, MIPE5.0 library, qHTS (AID 1347068; cut-off not given, nearly all actives have IC50 up to about 30 µM;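 on IC50: cells exposed to compound for 48 hours before viability readout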)
[8] = sensitizers of A549 cells to miR-34 induction, primary screen, imaging, A549 dox-inducible miR-34, nuclei and caspase counts (AID 1347080;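 active means compounds whose cell count with miR-34 switched on is under 0.7 times the count with it off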); conditions: A549 miR-34 inducible, Hoechst nuclei count, 48 h
[9] = modifiers of HSF1 nuclear foci, imaging, Selleck Cancer Library (AID 1347162; in the data active means plate-normalised HSF1 focus index below about 0.46); conditions: human cells, at 10 µM; SSMD: measured here: HSF1 foci SSMD mean; cell count: measured here: cell number; plate-normalised HSF1 focus index: stronger effect = lower value
[10] = survival rescue of mitochondrial mutant cells in low glucose, primary screen, MELAS cybrids, Rieske KO mouse fibroblasts, CellTiter-Glo (AID 1508586;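 active means mean z-score across replicates of 1.96 or higher in either the MELAS or the Rieske mutant cell line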;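 further: z relative to plate mean and SD of compound and empty wells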)
[11] = ovarian cancer cell viability with rucaparib, profiling panel, oncology-focused library, rucaparib conditional (AID 1508598); conditions: patient-derived ovarian cancer cells, CellTiter-Glo viability, 144 h, stronger effect = lower value
[12] = liver-stage malaria parasite growth inhibition, primary screen, cell-based, HepG2, luciferase luminescence, HepG2 viability (AID 624349; in the data active means parasite load remaining mostly below about 12%, no sharp cut-off; inactive means mostly above about 10%;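 further: 100% = mean of DMSO negative control wells on the same plate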); conditions: P. berghei liver stage in HepG2, luciferase luminescence, concentration not given here; parasite load remaining: stronger effect = lower value; viability: measured here: HepG2 viability without parasites
[13] = stronger effect = lower value, cell number ratio, induced over uninduced
[14] = measured here: relative caspase fold change +Dox/-Dox
[15] = measured here: total cells with miR-34 induction, stronger effect = lower value
[16] = measured here: total cells without miR-34 induction
[17] = MELAS cybrid survival, CellTiter-Glo 48 h, stronger effect = higher value
[18] = Rieske KO mouse fibroblast survival, CellTiter-Glo 72 h
[19] = at 0.000305 µM, OCI-C5x cells, with rucaparib 10 µM, 100% = cells with rucaparib alone
[20] = at 0.000305 µM, OCI-C5x cells, without rucaparib
[21] = at 0.000305 µM, OCI-P5x cells, with rucaparib 20 µM, 100% = cells with rucaparib alone
[22] = at 0.000305 µM, OCI-P5x cells, without rucaparib
[23] = at 0.00122 µM, OCI-C5x cells, with rucaparib 10 µM, 100% = cells with rucaparib alone
[24] = at 0.00122 µM, OCI-C5x cells, without rucaparib
[25] = at 0.00122 µM, OCI-P5x cells, with rucaparib 20 µM, 100% = cells with rucaparib alone
[26] = at 0.00122 µM, OCI-P5x cells, without rucaparib
[27] = at 0.00488 µM, OCI-C5x cells, with rucaparib 10 µM, 100% = cells with rucaparib alone
[28] = at 0.00488 µM, OCI-C5x cells, without rucaparib
[29] = at 0.00488 µM, OCI-P5x cells, with rucaparib 20 µM, 100% = cells with rucaparib alone
[30] = at 0.00488 µM, OCI-P5x cells, without rucaparib
[31] = at 0.0195 µM, OCI-C5x cells, with rucaparib 10 µM, 100% = cells with rucaparib alone
[32] = at 0.0195 µM, OCI-C5x cells, without rucaparib
[33] = at 0.0195 µM, OCI-P5x cells, with rucaparib 20 µM, 100% = cells with rucaparib alone
[34] = at 0.0195 µM, OCI-P5x cells, without rucaparib
[35] = at 0.0781 µM, OCI-C5x cells, with rucaparib 10 µM, 100% = cells with rucaparib alone
[36] = at 0.0781 µM, OCI-C5x cells, without rucaparib
[37] = at 0.0781 µM, OCI-P5x cells, with rucaparib 20 µM, 100% = cells with rucaparib alone
[38] = at 0.0781 µM, OCI-P5x cells, without rucaparib
[39] = at 0.313 µM, OCI-C5x cells, with rucaparib 10 µM, 100% = cells with rucaparib alone
[40] = at 0.313 µM, OCI-C5x cells, without rucaparib
[41] = at 0.313 µM, OCI-P5x cells, with rucaparib 20 µM, 100% = cells with rucaparib alone
[42] = at 0.313 µM, OCI-P5x cells, without rucaparib
[43] = at 1.25 µM, OCI-C5x cells, with rucaparib 10 µM, 100% = cells with rucaparib alone
[44] = at 1.25 µM, OCI-C5x cells, without rucaparib
[45] = at 1.25 µM, OCI-P5x cells, with rucaparib 20 µM, 100% = cells with rucaparib alone
[46] = at 1.25 µM, OCI-P5x cells, without rucaparib
[47] = at 5 µM, OCI-C5x cells, with rucaparib 10 µM, 100% = cells with rucaparib alone
[48] = at 5 µM, OCI-C5x cells, without rucaparib
[49] = at 5 µM, OCI-P5x cells, with rucaparib 20 µM, 100% = cells with rucaparib alone
[50] = at 5 µM, OCI-P5x cells, without rucaparib

O=C1NC(=O)[C@@H](c2cn3c4c(cccc24)CCC3)[C@@H]1c1c[nH]c2ccccc12
active: AC50 [1] 1.05 µM | AC50 [2] 13.2 µM | AC50 [3] 1.48 µM | AC50 [4] 23.5 µM

CCn1c(=O)c(-c2ccn[nH]2)cc2c(C)nc(N)nc21
active: AC50 [1] 7.42 µM | AC50 [5] 5.9 µM | AC50 [3] 4.17 µM

O=c1ccn([C@@H]2O[C@H](CO)[C@@H](O)[C@@H]2F)c(=O)[nH]1
inactive: outcome [1] | outcome [2] | outcome [3] | outcome [4] | outcome [6] | outcome [7]

CCCCNc1ncc(-c2ccc(CN3CCOCC3)cn2)c(NC2CCC(O)CC2)n1 (stereo not drawn)
inactive: outcome [5]
active: AC50 [1] 2.57 µM | AC50 [3] 1.82 µM

O=C(Nc1ccc(OC(F)(F)Cl)cc1)c1cnc(N2CC[C@@H](O)C2)c(-c2ccn[nH]2)c1
inactive: outcome [5]
active: AC50 [1] 23.5 µM

c1ccc(-c2cc(CCC3CCNCC3)c3ccccc3n2)cc1
active: AC50 [1] 23.5 µM | AC50 [5] 23.5 µM | AC50 [3] 23.5 µM

CS(=O)(=O)N1CCc2c(-c3cnc(N)nc3)nc(N3CCOCC3)nc21
inactive: fold change [8, 13] 0.998 | plate-normalised HSF1 focus index [9] 0.883 | viability [11, 19] 100% | viability [11, 20] 117% | viability [11, 21] 117% | viability [11, 22] 109% | viability [11, 23] 103% | viability [11, 24] 117% | viability [11, 25] 115% | viability [11, 26] 111% | viability [11, 28] 111% | viability [11, 29] 113% | viability [11, 30] 112% | viability [11, 31] 106% | viability [11, 32] 125% | viability [11, 33] 115% | viability [11, 34] 111% | viability [11, 36] 115% | viability [11, 37] 112% | viability [11, 38] 110% | viability [11, 40] 105% | viability [11, 41] 109% | viability [11, 42] 107% | viability [11, 44] 118%
-3.29: SSMD [9]
0.485: fold change [8, 14]
-1.3: z-score [10, 18]
7210: cell count [9]
3180: cell count [8, 15] | cell count [8, 16]
active: AC50 [1] 1.86 µM | AC50 [2] 0.148 µM | AC50 [5] 1.18 µM | AC50 [3] 0.525 µM | IC50 [7] 0.934 µM | z-score [10, 17] 3.23 | viability [11, 27] 96.5% | viability [11, 35] 87.7% | viability [11, 39] 91.8% | viability [11, 43] 75.9% | viability [11, 45] 66.8% | viability [11, 46] 97% | viability [11, 47] 39.2% | viability [11, 48] 56% | viability [11, 49] 16% | viability [11, 50] 16.9%

CCC(=C/[C@H](C)C/C=C/C(C)=C/[C@@H](C)C(=O)[C@@H](C)[C@H](O)[C@@H](C)C/C(C)=C/C(=O)O)/C=C/[C@@H]1OC(=O)C=C[C@@H]1C
active: AC50 [1] 0.00296 µM | AC50 [2] 0.0139 µM | AC50 [3] 0.00209 µM | AC50 [6] 18.6 µM | IC50 [7] 0.833 µM

Clc1ccc2ncc(-c3cccc(NC4CNC4)n3)n2c1
active: AC50 [2] 26.4 µM
inactive: outcome [1] | outcome [6] | outcome [7]

CNC(=O)c1cc(Oc2ccc(NC(=O)Nc3ccc(Cl)c(C(F)(F)F)c3)c(F)c2)ccn1
2520: cell count [8, 15]
inactive: fold change [8, 13] 0.87 | z-score [10, 17] -0.38 | viability [11, 19] 108% | viability [11, 21] 101% | viability [11, 22] 104% | viability [11, 23] 108% | viability [11, 25] 109% | viability [11, 26] 106% | viability [11, 27] 109% | viability [11, 29] 114% | viability [11, 30] 109% | viability [11, 31] 114% | viability [11, 33] 115% | viability [11, 34] 116% | viability [11, 35] 106% | viability [11, 37] 115% | viability [11, 38] 110% | viability [11, 39] 104% | viability [11, 40] 102% | viability [11, 41] 115% | viability [11, 42] 117% | viability [11, 43] 107% | viability [11, 44] 104% | viability [11, 45] 103% | viability [11, 46] 117% | viability [11, 47] 125% | viability [11, 48] 105% | viability [11, 50] 121%
1.02: z-score [10, 18]
active: AC50 [1] 16.6 µM | AC50 [2] 13.2 µM | AC50 [3] 20.9 µM | AC50 [4] 9.35 µM | IC50 [7] 20.9 µM | viability [11, 20] 90.4% | viability [11, 24] 90.8% | viability [11, 28] 98.5% | viability [11, 32] 91.4% | viability [11, 36] 88.4% | viability [11, 49] 80.9%
0.959: fold change [8, 14]
2900: cell count [8, 16]

Nc1cccc(-c2cc3c(Oc4cccc(O)c4)ncnc3[nH]2)c1
inactive: parasite load remaining [12] 28.2% | fold change [8, 13] 1.45 | z-score [10, 17] 0.0499
64.3%: viability [12]
1240: cell count [8, 16]
-2.88: z-score [10, 18]
0.507: fold change [8, 14]
1790: cell count [8, 15]
active: AC50 [1] 1.66 µM | AC50 [2] 11.8 µM | AC50 [5] 4.68 µM | AC50 [3] 5.25 µM | IC50 [7] 8.33 µM

CC(C)(O)CC(=O)NCCn1ccc2ncnc(Nc3ccc(Oc4cccc(C(F)(F)F)c4)c(Cl)c3)c21
inactive: fold change [8, 13] 0.965 | z-score [10, 17] -0.328
0.83: z-score [10, 18]
8420: cell count [8, 16]
active: AC50 [1] 18.6 µM | AC50 [2] 26.4 µM | AC50 [3] 26.3 µM | AC50 [6] 20.9 µM | IC50 [7] 23.5 µM
0.647: fold change [8, 14]
8120: cell count [8, 15]

Reference: PubChem BioAssay
